Measured values as given in PubChem BioAssay (NCATS).
A number with no mark means an inactive call. Results filed as inconclusive are left out. Activity calls are given as the source filed them. Unless noted, calls follow the shape of the dose curve; as a rule, active = well fitted curve in either direction with a large enough effect (not every such curve was filed as active); inconclusive = small, poorly fitted or top-dose-only effect, or another doubt; inactive = flat fitted curve, though single readings scatter.

How the values were obtained:
[1] = biological target: Lysosomal acid glucosylceramidase (Homo sapiens) (UniProt P04062); test: Glucocerebrosidase-p2 (AID 348; in the data active = potency below about 10 µM; also: potency is read from the fitted curve at half-maximal effect); details: purified GBA, blue fluorogenic substrate, 40 min
Lysosomal acid glucosylceramidase (Homo sapiens), sequence (P04062 whole entry, looked up): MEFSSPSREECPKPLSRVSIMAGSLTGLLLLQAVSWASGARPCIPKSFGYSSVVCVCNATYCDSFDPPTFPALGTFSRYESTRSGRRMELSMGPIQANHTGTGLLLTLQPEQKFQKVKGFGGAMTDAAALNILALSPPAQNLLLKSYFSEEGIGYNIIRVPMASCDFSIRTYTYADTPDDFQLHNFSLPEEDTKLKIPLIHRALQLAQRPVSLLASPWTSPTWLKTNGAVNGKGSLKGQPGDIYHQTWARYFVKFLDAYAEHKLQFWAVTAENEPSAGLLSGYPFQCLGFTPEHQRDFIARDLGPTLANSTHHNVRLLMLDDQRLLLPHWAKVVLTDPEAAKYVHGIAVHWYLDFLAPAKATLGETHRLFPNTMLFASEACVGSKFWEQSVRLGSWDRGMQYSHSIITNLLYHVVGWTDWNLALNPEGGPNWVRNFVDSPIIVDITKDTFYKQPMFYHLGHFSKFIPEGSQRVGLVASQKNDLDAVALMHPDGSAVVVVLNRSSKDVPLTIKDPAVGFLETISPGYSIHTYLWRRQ
Procedure, shortened: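 Normal human glucocerebrosidase (0.2 nM) with blue fluorogenic substrate (80 uM final) in citrate/phosphate pH 5.9 with 10mM sodium taurocholate, 0.01% tween-20; 40 min RT, NaOH/glycine stop; fluorescence Ex 365/Em 440; AC50 from a titration from 0.6 nM upwards.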

[2] = AP1 Signaling Pathway (AID 357); details: ME-180 AP-1-bla reporter, EGF-induced, beta-lactamase ratio, 5 h; at 7.69 µM (top of the series) unless noted;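 also: ME-180 reporter cells stimulated with EGF at its EC50 level; % is scaled to controls: 0 for no effect and ±100 for the full control effect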
Procedure, shortened: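 In this screen, ME-180 cells in Opti-MEM with 0.5% dialyzed FBS received EC50 EGF and compound titrations for 5 h. AP-1 reporter beta-lactamase was detected via CCF4 ratio, giving AC50 for positive and negative modulators.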

[3] = biological target: Cytochrome P450 1A2 (Homo sapiens) (UniProt P05177); test: p450-cyp1a2 (AID 410; calls by dose curve; also: potency is read from the fitted curve at half-maximal effect;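 as to activity change, negative = inhibition: -100% = full effect of reference inhibitor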); details: recombinant CYP1A2, luciferin-ME demethylation, luminescence; series mostly up to 11.4 µM
Cytochrome P450 1A2 (Homo sapiens), sequence (P05177 whole entry, looked up): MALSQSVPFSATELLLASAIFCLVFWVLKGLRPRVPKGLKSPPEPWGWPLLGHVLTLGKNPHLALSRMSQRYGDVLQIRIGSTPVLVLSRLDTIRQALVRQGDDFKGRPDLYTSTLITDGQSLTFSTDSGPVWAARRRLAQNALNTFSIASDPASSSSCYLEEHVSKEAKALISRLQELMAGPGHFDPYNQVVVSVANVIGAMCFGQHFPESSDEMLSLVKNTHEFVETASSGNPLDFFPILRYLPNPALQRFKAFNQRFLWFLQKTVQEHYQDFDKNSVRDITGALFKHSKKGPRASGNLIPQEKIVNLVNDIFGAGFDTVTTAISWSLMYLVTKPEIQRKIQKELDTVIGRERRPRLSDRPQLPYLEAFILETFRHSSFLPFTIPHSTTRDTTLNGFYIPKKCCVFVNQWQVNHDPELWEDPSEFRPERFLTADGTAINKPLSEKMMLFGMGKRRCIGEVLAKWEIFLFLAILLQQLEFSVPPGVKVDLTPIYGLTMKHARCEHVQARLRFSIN
Procedure, shortened: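 Read-out is luminescence from luciferin produced by CYP1A2 demethylation of Luciferin-ME (100uM, at Km). Detection reagent stopped the 60 min NADPH-dependent reaction; signals were normalized to 57 uM furafylline.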

[4] = NFAT Signaling Pathway (AID 444); details: Jurkat NFAT-bla M1, carbachol, beta-lactamase ratio, 5 h; at 7.69 µM (top of the series) unless noted;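 also: carbachol stimulus at about its EC50 of 1 µM final; % is scaled to controls: 0 for no effect and ±100 for the full control effect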
Procedure, shortened: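 Jurkat cells carrying an NFAT-driven β-lactamase reporter and co-transfected muscarinic M1 receptor were treated with compound plus carbachol (1 uM final, an EC50 level) for 5 h at 37 °C. CCF4 loading followed for 1 h at RT; 460/530 nm ratio gave %activity.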

[5] = Stat Signaling Pathway (AID 446); details: ME-180 (cervical carcinoma) SIE beta-lactamase reporter, IL-6 stimulated, 5 h; at 7.69 µM (top of the series) unless noted;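 also: ME-180 cervical cancer cells given 40 pM IL-6 alongside compound; SIE-controlled beta-lactamase reporter measured as 460/530 nm FRET emission ratio; % is scaled to controls: 0 for no effect and ±100 for the full control effect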
Procedure, shortened: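 Normalization used AC90 stimulation (300 pM IL-6) and AC90 inhibition (125 nM pan-JAK inhibitor at 40 pM IL-6). The underlying signal is SIE-driven beta-lactamase in ME-180 cells after 5 h IL-6 exposure with compound.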

[6] = biological target: Glucocorticoid receptor (Homo sapiens) (UniProt P04150); test: GR-GFP Redistribution (AID 450;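 active = compounds whose dose series gives a full or clear partial fitted curve of increased nuclear translocation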; also: potency is read from the fitted curve at half-maximal effect); details: U2OS GR-GFP nuclear translocation, laser cytometry, 2 h
Glucocorticoid receptor (Homo sapiens), sequence (P04150 whole entry, looked up, the tested form may be a part): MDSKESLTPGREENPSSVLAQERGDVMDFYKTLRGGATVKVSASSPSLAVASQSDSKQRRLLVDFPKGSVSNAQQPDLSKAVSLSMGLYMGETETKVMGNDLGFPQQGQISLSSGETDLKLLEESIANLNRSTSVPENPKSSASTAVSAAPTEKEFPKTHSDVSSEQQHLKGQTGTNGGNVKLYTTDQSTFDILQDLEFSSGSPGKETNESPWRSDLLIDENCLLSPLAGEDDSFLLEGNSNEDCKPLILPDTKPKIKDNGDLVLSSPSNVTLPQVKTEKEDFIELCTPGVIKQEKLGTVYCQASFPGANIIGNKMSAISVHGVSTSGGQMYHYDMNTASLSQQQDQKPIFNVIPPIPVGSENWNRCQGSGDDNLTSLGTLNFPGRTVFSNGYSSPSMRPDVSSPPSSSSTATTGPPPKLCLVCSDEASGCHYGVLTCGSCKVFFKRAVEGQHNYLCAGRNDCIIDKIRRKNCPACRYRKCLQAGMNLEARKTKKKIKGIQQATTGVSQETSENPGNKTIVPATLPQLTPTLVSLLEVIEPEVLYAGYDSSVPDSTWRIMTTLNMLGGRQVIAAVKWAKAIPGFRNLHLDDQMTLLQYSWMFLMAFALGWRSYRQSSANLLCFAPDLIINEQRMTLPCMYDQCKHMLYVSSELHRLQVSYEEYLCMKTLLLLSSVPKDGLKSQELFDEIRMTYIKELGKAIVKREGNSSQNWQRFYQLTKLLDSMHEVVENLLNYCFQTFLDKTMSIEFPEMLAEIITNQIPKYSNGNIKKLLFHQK

[7] = biological target: Glucocorticoid receptor (Homo sapiens) (UniProt P04150); test: GR-EFC Redistribution (AID 451; calls by dose curve; also: potency is read from the fitted curve at half-maximal effect); details: CHO-K1 GR-EFC translocation, beta-gal luminescence, 2 h
Procedure, shortened: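 CHO-K1 cells stably expressing nuclear-localized β-gal enzyme acceptor and GR fused C-terminally to the enzyme donor fragment; ligand-driven nuclear translocation restores β-gal by complementation. Compounds titrated up to 46 uM final, 2 h at 37 °C; luminescence read.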

[8] = biological target: Mitogen-activated protein kinase 10 (Mus musculus) (UniProt Q61831); test: JNK3 AlphaScreen Assay (AID 530); details: JNK3 lysate, c-Jun phosphorylation; series mostly up to 11.4 µM;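 also: kinase came from lysate of stimulated human HepG2 cells; signal reports phosphorylation of biotinylated GST-cJun 1-79 at Ser73 with 10 µM ATP; % is scaled to controls: 0 for no effect and ±100 for the full control effect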
Procedure, shortened: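 Biotinylated GST-cJun(1-79) served as substrate for JNK3 in HepG2 lysates stimulated with IL-1beta and TNF-alpha. ATP was 10 uM final, pH 7.6. Ser73 phosphorylation was quantified by AlphaScreen (680 nm excitation).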

[9] = biological target: 3',5'-cyclic-AMP phosphodiesterase 4B (Homo sapiens) (UniProt Q07343); test: qHTS Assay for Inhibitors of PDE-IV (AID 607; active = well fitted activation curve with a large enough effect in the main read-out, with a control signal flat, not every such curve was filed as active; also: % of control where 0% means no effect); details: HEK293 ACTOne CNG channel cells, membrane potential fluorescence; series mostly up to 22.9 µM
3',5'-cyclic-AMP phosphodiesterase 4B (Homo sapiens), sequence (Q07343 whole entry, looked up): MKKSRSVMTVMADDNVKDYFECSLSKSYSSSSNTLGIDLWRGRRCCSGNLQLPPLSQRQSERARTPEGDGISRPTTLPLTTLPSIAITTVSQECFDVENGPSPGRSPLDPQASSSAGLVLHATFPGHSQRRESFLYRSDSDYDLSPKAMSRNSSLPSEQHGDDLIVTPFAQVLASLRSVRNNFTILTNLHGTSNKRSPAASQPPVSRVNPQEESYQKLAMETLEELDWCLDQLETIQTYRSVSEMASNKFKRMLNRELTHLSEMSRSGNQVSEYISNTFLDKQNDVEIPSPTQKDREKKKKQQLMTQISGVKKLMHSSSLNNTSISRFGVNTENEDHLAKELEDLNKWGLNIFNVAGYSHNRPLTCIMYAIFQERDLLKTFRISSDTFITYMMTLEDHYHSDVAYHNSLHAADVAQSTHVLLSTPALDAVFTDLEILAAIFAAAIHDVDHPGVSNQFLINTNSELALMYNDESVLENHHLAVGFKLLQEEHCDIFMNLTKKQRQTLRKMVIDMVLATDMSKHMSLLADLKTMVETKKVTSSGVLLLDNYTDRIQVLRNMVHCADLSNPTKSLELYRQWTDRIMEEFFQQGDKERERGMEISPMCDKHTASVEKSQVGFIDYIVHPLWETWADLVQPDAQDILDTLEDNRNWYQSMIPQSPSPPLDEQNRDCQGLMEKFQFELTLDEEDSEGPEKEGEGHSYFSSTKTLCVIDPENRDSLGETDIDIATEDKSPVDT
Procedure, shortened: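 HEK293 ACTOne cells with CNG channel (1000/well), endogenous PDE4; membrane potential dye, compounds up to 22.9 uM final. Fluorescence Ex 535/Em 590; RO 20-1724 (100 uM final) as reference.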

| Structure (SMILES) | Potency [1] | activity change, negative = inhibition [2] | Potency [3] | activity change, negative = inhibition [4] | activity, negative = inhibition [5] | Potency [6] | Potency [7] | Potency [8] | Potency [9] | activity change, negative = inhibition [3] |
| --- | --- | --- | --- | --- | --- | --- | --- | --- | --- | --- |
| O=C(O)CCC(=O)Nc1ccc2ccccc2c1 | > 11.4 µM | -0.421% | 0.0631 µM (active) | 4.48% | 8.45% | > 46 µM | > 9.22 µM | inactive | inactive | – |
| CCOC(=O)[C@]1(CC(=O)O)CCCC1=O | > 11.4 µM | -0.0726% | inactive | -7.19% | -19.1% | > 46 µM | > 9.22 µM | inactive | inactive | – |
| C/C(=N/NC1=NCCN1)c1cn(C2=NCCN2)nc1C | > 11.4 µM | 6.21% | – | -15.6% | 1.37% | > 46 µM | > 9.22 µM | inactive | inactive | -13.9% [at 2.29 µM] |
| COc1nc(N)nc2c1ncn2[C@@H]1C[C@H](O)[C@@H](CO)O1 | > 11.4 µM | 5.07% | inactive | 4.99% | 11.5% | > 46 µM | > 9.22 µM | inactive | inactive | – |
| NC(=O)[C@@H]1CCCN1Cc1ccc2c(c1)OCO2 | > 11.4 µM | -6.11% | 3.16 µM (active) | 7.42% | 6.27% | > 46 µM | > 9.22 µM | inactive | inactive | – |
| O=C(O)c1nnsc1COCc1ccccc1 | > 11.4 µM | 6.35% | inactive | 6.97% | 12.4% | > 46 µM | > 9.22 µM | inactive | inactive | – |
| O=C(O)CSCCc1ccccc1 | > 11.4 µM | 6.88% | inactive | -11.5% | 16.8% | > 46 µM | > 9.22 µM | inactive | inactive | – |
| O=CN1CCN(C[C@H](O)CN2CCCCC2)CC1 | > 11.4 µM | 9% | – | -4.36% | 8.12% | > 46 µM | > 9.22 µM | inactive | inactive | -17.6% [at 2.29 µM] |
| C(=Nc1cnc2ccccc2c1)c1ccc2ccccc2n1 | > 11.4 µM | -2.4% | 3.98 µM (active) | 3.2% | -6.04% | > 46 µM | > 9.22 µM | inactive | inactive | – |
| C[C@@H]1C[C@H](C)CN(S(=O)(=O)c2cc(Cl)c(Oc3ccc([N+](=O)[O-])cc3Cl)c(Cl)c2)C1 | > 11.4 µM | 16.4% | inactive | -22.6% | 20.1% | > 46 µM | > 9.22 µM | inactive | inactive | – |
| CCn1c(CCCc2nc3c([nH]2)c(=O)n(C)c(=O)n3C)nc2c1c(=O)n(C)c(=O)n2C | > 11.4 µM | -3.01% | – | 6.75% | 1.77% | > 46 µM | > 9.22 µM | inactive | inactive | -16.7% [at 2.29 µM] |
| Oc1ccc(Cl)cc1C=Nc1cnc2ccccc2c1 | > 11.4 µM | 3.1% | – | 10.1% | -10.7% | > 46 µM | > 9.22 µM | inactive | inactive | -13.2% [at 2.29 µM] |
| Oc1cc(O)c2c(c1)O[C@@H](c1ccc(O)c(O)c1)[C@H](O[C@@]1(c3cc(O)c(O)c(O)c3)Oc3cc(O)cc(O)c3[C@H](O)[C@@H]1O)C2 | > 11.4 µM | 9.41% | inactive | 13.8% | -22.3% | > 46 µM | > 9.22 µM | inactive | inactive | – |
| O=C(O)[C@@H]1[C@@H](C(=O)Nc2ccccc2)[C@@H]2C=C[C@@H]1O2 | > 11.4 µM | 3.5% | – | 8.21% | -5.22% | > 46 µM | > 9.22 µM | inactive | inactive | -18.1% [at 2.29 µM] |
| N#C/C(=C\N1CCNC1=S)C(=O)c1ccc2ccccc2c1 | > 11.4 µM | -19.2% | 1.58 µM (active) | 5.58% | -8.82% | > 46 µM | > 9.22 µM | inactive | inactive | – |
| Cc1nc(CN2CCCCC2)c(O)c(=O)[nH]1 | > 11.4 µM | -7.91% | inactive | 12.6% | -9.62% | > 46 µM | > 9.22 µM | inactive | inactive | – |

| Structure (SMILES) | Potency [1] | activity change, negative = inhibition [2] | Potency [3] | activity change, negative = inhibition [4] | activity, negative = inhibition [5] | Potency [6] | Potency [7] | Potency [8] | Potency [9] | activity change, negative = inhibition [3] |
| --- | --- | --- | --- | --- | --- | --- | --- | --- | --- | --- |
| Oc1cccnc1CN1CCCCC1 | > 11.4 µM | -3.72% | inactive | 11.7% | 16.8% | > 46 µM | > 9.22 µM | inactive | inactive | – |
| Cn1c(=O)c2c(nc(Cc3ccccc3)n2CC(=O)O)n(C)c1=O | > 11.4 µM | 6.03% | – | 0.0397% | 10.4% | > 46 µM | > 9.22 µM | inactive | inactive | -13.2% [at 2.29 µM] |
| C[N+](C)(N)Cc1csc(-c2ccc(Cl)cc2)n1 | > 11.4 µM | 8.47% | – | -11.8% | 0.559% | > 46 µM | > 9.22 µM | inactive | inactive | -4.2% [at 2.29 µM] |
| CCOC(=O)[C@@H](O)Cc1cnc2ccccc2n1 | > 11.4 µM | 5.54% | 3.16 µM (active) | -6.57% | -5.21% | > 46 µM | > 9.22 µM | inactive | inactive | – |
| NC(N)=NC(N)=Nc1c(F)c(F)c(F)c(F)c1F | > 11.4 µM | 8.28% | – | -23.3% | 3% | > 46 µM | > 9.22 µM | inactive | inactive | 10.9% [at 2.29 µM] |
| Nc1nc(SCC(=O)O)[nH]c(=O)c1N | > 11.4 µM | 4.37% | inactive | 10.6% | 4.74% | > 46 µM | > 9.22 µM | inactive | inactive | – |
| N#C/C(=C\Nc1ccccn1)C(=O)C1CC1 | > 11.4 µM | 7.75% | 1.26 µM (active) | 5.1% | 1.86% | > 46 µM | > 9.22 µM | inactive | inactive | – |
| O=C(O)Cc1c(O)ccc2ccccc12 | > 11.4 µM | 1.11% | inactive | 12.6% | 7.17% | > 46 µM | > 9.22 µM | inactive | inactive | – |
| Cc1ccc(S(=O)(=O)NC(=O)OC23COCN2COC3)cc1 | > 11.4 µM | 8.05% | inactive | 27.6% | 15.3% | > 46 µM | > 9.22 µM | inactive | inactive | – |
| Cn1ccnc1C[C@@](C)(O)c1ccccc1 | > 11.4 µM | 7.99% | inactive | 2.18% | 8.21% | > 46 µM | > 9.22 µM | inactive | inactive | – |
| O=c1[nH]cc(CS(=O)(=O)Cc2c[nH]c(=O)[nH]c2=O)c(=O)[nH]1 | > 11.4 µM | -0.933% | inactive | 1.47% | 0.704% | > 46 µM | > 9.22 µM | inactive | inactive | – |
| C/C(=C\c1ccc(Cl)cc1)C(C)(C)C(=O)O | > 11.4 µM | 2.81% | inactive | -8.85% | -7.44% | > 46 µM | > 9.22 µM | inactive | inactive | – |
| CN(C)c1ccc(C2N([C@H](C#N)c3ccc(N(C)C)cc3)CCCN2[C@@H](C#N)c2ccc(N(C)C)cc2)cc1 (some centres undefined) | > 11.4 µM | 0.74% | 5.01 µM (active) | -11.3% | 6.93% | > 46 µM | > 9.22 µM | inactive | inactive | – |
| O=C(SCc1cccc2ccccc12)c1ccc(Cl)cc1 | > 11.4 µM | 9.24% | 0.794 µM (active) | -5.94% | 7% | > 46 µM | > 9.22 µM | inactive | inactive | – |
| CC(C)(CO[C@H]1C[C@H]2CC[C@@]1(C)C2(C)C)[N+](=O)[O-] | > 11.4 µM | -1.64% | inactive | 7.34% | -3.85% | > 46 µM | > 9.22 µM | inactive | inactive | – |
